MEKK3 PB1 HTS: modulators of MEKK3-MEK5 PB1 binding, primary screen, biochemical, wildtype MEKK3, multiplex bead flow cytometry, Alexa488-MEK5. AID 1529, 2009. 290,000 compounds, 1.4% hits. bead-based flow cytometry, Alexa488-MEK5 binding to MEKK3; actives lie on both sides; 0 = blocked by unlabeled MEK5, 100 = vehicle. Mitogen-activated protein kinase kinase kinase 3 (Homo sapiens), Q99759. binding response (% of control), % at 10 µM;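 active means binding response more than 3 SD above or below the average of its plate-row segment, actives on both sides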;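 further: Alexa488 bead fluorescence after subtracting the streptavidin-only scavenger bead signal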
VLA-4 inh: inhibition in human VLA-4 binding assay, primary screen, VLA-4 allosteric modulator project, MLPCN library, flow cytometry, VLA-4 expressing cells | Integrin alpha-4 (Homo sapiens), P13612 | ligand binding flow cytometry | inhibition, % (about 7 µM as worked out from the volumes in the protocol) | 330,000 compounds, 0.2% hits; in the data active means inhibition above about 50%
Target sequence (P13612 whole entry, looked up): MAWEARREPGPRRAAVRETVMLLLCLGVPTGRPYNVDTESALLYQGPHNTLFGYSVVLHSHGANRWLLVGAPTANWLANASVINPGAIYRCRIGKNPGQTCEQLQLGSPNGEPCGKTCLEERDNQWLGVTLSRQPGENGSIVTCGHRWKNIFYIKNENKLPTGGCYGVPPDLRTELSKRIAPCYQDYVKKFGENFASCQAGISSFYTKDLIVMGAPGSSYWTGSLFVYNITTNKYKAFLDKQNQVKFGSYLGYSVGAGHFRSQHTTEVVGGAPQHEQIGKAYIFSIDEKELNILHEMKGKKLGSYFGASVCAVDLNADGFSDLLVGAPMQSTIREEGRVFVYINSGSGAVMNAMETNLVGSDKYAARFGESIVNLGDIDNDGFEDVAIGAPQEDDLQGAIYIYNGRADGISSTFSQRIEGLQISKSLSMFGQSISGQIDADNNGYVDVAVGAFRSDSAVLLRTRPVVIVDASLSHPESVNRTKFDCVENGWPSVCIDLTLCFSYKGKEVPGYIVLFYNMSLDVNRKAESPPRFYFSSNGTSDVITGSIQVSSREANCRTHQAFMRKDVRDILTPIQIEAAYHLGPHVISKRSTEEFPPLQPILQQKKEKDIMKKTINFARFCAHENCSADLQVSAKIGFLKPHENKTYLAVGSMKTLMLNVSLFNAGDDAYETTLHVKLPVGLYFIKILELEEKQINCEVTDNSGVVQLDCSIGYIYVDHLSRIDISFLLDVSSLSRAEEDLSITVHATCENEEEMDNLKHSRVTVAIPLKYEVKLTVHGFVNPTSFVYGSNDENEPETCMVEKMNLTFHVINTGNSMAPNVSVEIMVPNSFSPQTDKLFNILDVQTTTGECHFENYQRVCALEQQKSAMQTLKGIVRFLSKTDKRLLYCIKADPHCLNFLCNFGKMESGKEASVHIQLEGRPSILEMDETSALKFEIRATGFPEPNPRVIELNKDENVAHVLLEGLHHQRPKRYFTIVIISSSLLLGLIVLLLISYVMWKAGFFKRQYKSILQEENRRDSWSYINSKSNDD
MEKK2mut PB1 HTS: MEK5 binding signal on mutant MEKK2 PB1, primary screen, biochemical, multiplex bead flow cytometry, Alexa488-MEK5 | Alexa488-MEK5 binding to MEKK2 mutant | 290,000 compounds, 0.35% hits | percent response, % at 10 µM; in the data active means percent response above about 24%, passing the limit was not always enough
MEKK2 WT-MEK5: modulators of MEK5 binding to wildtype MEKK2, primary screen, biochemical, multiplex bead flow cytometry, Alexa488-MEK5; AID 1531, 2009; 290,000 compounds, 1.1% hits; Alexa488-MEK5 binding to MEKK2 WT; actives lie on both sides; binding response (% of control), % at 10 µM; in the data active means binding response below about 67% or above about 130%
MEKK2wt confirm: modulators of MEK5 binding to wildtype MEKK2, confirmation, biochemical, single concentration, multiplex bead flow cytometry; shares compounds with MEKK3 PB1 HTS; Alexa488-MEK5 binding to MEKK2 WT; actives lie on both sides; binding response (% of control), % at 10 µM; 5,900 compounds, 2.4% hits; AID 1892, 2009; in the data active means binding response below about 16% or above about 210%; inactive means in between
MEKK2mut-MEK5: mutant MEKK2 PB1-MEK5 binding signal retest – biochemical, single concentration, multiplex bead flow cytometry, confirmation; shares compounds with MEKK3 PB1 HTS; Alexa488-MEK5 binding to MEKK2 mutant; percent response, % at 10 µM; 5,900 compounds, 2% hits; in the data active means percent response mostly above about 71%, no sharp cut-off; inactive means mostly below about 38%;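 further: higher means compound restores mutant binding toward wildtype level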
MEKK3 confirm: MEKK3 wild-type PB1 binding to MEK5, inhibitors, confirmation, biochemical, bead multiplex flow cytometry, single concentration, wildtype. AID 1894, 2009. shares compounds with MEKK3 PB1 HTS. Alexa488-MEK5 binding to MEKK3; stronger effect = lower value. 5,900 compounds, 1.8% hits. binding response (% of control), % at 10 µM;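 active means binding response below 72% of control, or above a set upper limit, though filed actives all read lower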;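 further: 100% = DMSO only wells and 0% = binding blocked by excess unlabeled MEK5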
The depositor's hits bear a star; · = no result shown; [ ] = dose if it differs, or a comment. Rows were chosen to be rich in hits. Some 2.2% of all compounds tested hit in one or more screens of this group.

SMILES	MEKK3 PB1 HTS	VLA-4 inh	MEKK2mut PB1 HTS	MEKK2 WT-MEK5	MEKK2wt confirm	MEKK2mut-MEK5	MEKK3 confirm
CC(C)(C)c1ccc(C(=O)NCC(=O)NCc2ccccn2)cc1	·	-6.7	·	·	·	·	·
COc1ccc(S(=O)(=O)Nc2ccccc2OC)cc1N=Nc1c(O)[nH]c(=S)[nH]c1=O	·	5.4	·	·	·	·	·
Cc1ccc(NC(=O)CSc2nnc(COc3ccc(C#N)cc3)n2-c2ccccc2)cc1C	1.0*[inhibitor]	6.3	-16.0	1.0*[inhibitor]	99.0	-4.0	95.0
Cn1c(SCC(=O)c2ccc(O)cc2O)nnc1-c1ccccc1	100.0	2.3	0.0	99.0	·	·	·
Nc1ccc2nc(-c3ccc(-c4nc5ccc(N)cc5[nH]4)cc3)[nH]c2c1	53.0*[inhibitor]	3.9	-26.0	65.0*[inhibitor]	81.0	-17.0	71.0*
CC(C)c1nc2sc3c(=O)n(N)cnc3c2c2c1COC(C)(C)C2	145.0*	35.8	0.0	104.0	120.0	31.0	119.0
O=C(Nc1ccc2c(c1)nc1n2CCN(Cc2ccccc2)C1)c1cccs1	100.0	-0.3	1.0	3.0*[inhibitor]	100.0	-3.0	103.0
N=C(N)SCP(=O)(c1ccccc1)c1ccccc1	91.0	-12.7	-19.0	94.0	·	·	·
COc1ccc(-n2c(=O)/c(=C\c3cccs3)s/c2=C(/C#N)C(=O)N2CCN(C)CC2)cc1	100.0	6.7	-9.0	100.0	·	·	·
COc1cc(/C=N/N=C(N)N)ccc1OCc1ccc(Cl)cc1	122.0	8.3	69.0*	230.0*	180.0	48.0	102.0
COc1cc(C(CC(=O)N2CCOCC2)c2c(OC)cc(OC)c3ccc(=O)oc23)cc(OC)c1OC (configuration not stated)	118.0	-3.4	3.0	134.0	·	·	·
CC1CC(C)CN(C(=O)COC(=O)c2cccc([N+](=O)[O-])c2)C1 (configuration not stated)	48.0*[inhibitor]	20.4	-16.0	50.0	100.0	-4.0	106.0
COc1ccc(OCC(O)CNCCOc2ccccc2OC)c(C(C)(C)C)c1 (configuration not stated)	112.0	18.2	25.0*	147.0*	128.0	12.0	103.0
COc1cc(C2CC(=O)Oc3c(C(CCN4CCN(c5ccccc5)CC4)c4ccc(N(C)C)cc4)c(OC)cc(OC)c32)cc(OC)c1OC (configuration not stated)	112.0	-4.5	6.0	127.0	·	·	·
N#CC(C#N)=c1ccc2c(c1)N1C(c3ccccc3)=CC(c3ccccc3)C3CCCCC31N=2 (configuration not stated)	27.0*[inhibitor]	5.8	-33.0	91.0	45.0	-28.0	61.0*
CC(C)(C=O)C1=CC(=O)c2ccccc2C1=O	154.0*	13.8	1.0	105.0	96.0	-2.0	99.0
CC(=O)N1CCN(C(=O)CCC(=O)O)CC1	19.0*[inhibitor]	5.1	-6.0	7.0*[inhibitor]	105.0	8.0	107.0
CN(c1nc2nonc2nc1NC1CC1)C1CCOC1 (configuration not stated)	101.0	4.2	1.0	102.0	·	·	·
C/C(=N\NC(=O)CO/N=C(\C)c1cccs1)c1ccc(N)cc1	94.0	-17.3	8.0	100.0	·	·	·
N#Cc1ccc(NC(=O)COc2ccc(-n3cnnn3)cc2)cc1	·	11.3	·	·	·	·	·
S=c1sc(SCCOc2ccccc2)nn1-c1ccccc1	132.0*	-102.8	1.0	104.0	96.0	-3.0	101.0
Cc1cccc(C)c1NC(=O)CNC(=O)c1ccc(N2CCCC2)c([N+](=O)[O-])c1	·	20.0	·	·	·	·	·

Screens from PubChem BioAssay.
